# Rows were chosen to be rich in hits. Some 7.2% of all compounds tested hit in one or more screens of this group.
# VLA-4 inh: inhibition in a human VLA-4 binding assay | P13612 | VLA-4 expressing cells, ligand binding flow cytometry | inhibition, % (about 7 µM as worked out from the volumes in the protocol) | 0.2% of 330,000 active | AID 2557; in the data active = inhibition above about 50%
# AHR act: human AHR activation. 2.5% of 320,000 active. AHR-responsive luciferase reporter cells, luminescence. P35869. activation, % at 5 µM; in the data active = activation above about 47%;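 also: 0% = vehicle wells and 100% = reference agonist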
# ALR H2O2 inh: blocks human ALR sulfhydryl oxidase activity; P55789; purified ALR, DTT oxidation, H2O2 HRP-luminol luminescence; inhibition, % (concentration not given with the values); 3.8% of 290,000 active; AID 485317;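 active = mean replicate inhibition above about 79%, with every replicate also reaching it, limit read from the data; inconclusive = only one of the two criteria met; inactive = mean below limit and not every replicate reaching it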
# Target sequence (P55789 whole entry, looked up): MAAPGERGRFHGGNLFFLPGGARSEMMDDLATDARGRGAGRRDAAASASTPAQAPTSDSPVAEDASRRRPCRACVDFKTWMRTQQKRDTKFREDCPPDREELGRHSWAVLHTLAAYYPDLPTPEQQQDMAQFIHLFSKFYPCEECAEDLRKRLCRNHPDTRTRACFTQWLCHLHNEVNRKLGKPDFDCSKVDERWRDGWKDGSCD
# Bfl-1 A1 inh: inhibitors of the anti-apoptotic protein A1, read as caspase activation; MEF A1-2A-BIM cells, Caspase-Glo 3/7 luminescence, 3 h; percent of clofoctol response, vehicle zero; caspase activation, % (concentration not given with the values); AID 2462; 0.066% of 330,000 active;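 active = over half of replicate activation scores above 10%, or exactly half above 10 with the replicate mean above 10; inconclusive = replicate mean below 10 yet half the replicates above 10; inactive = over half of replicates below 10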
# Mot1-301 SUMO: inhibitors of SUMOylation pathway: yeast Mot1-301 growth rescue. S. cerevisiae Mot1-301 growth rescue, ATP luminescence, 38.5C; percent above DMSO median, 100 means doubled. growth rescue, % at 18.8 µM. 1% of 320,000 active. AID 2716;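 active = every valid replicate shows activation above 250% relative to neutral control wells; inactive = the rest, any valid replicate at or below 250%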;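 also: OY570 slx delta 5 strain wells were the positive control but not used for scaling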
# Efflux pump inh: blocks antifungal efflux pumps in multiplex yeast assay; S. cerevisiae Candida pump triplex, Nile Red efflux; inhibition, % at 10 µM; 0.44% of 330,000 active;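 active = plate passing quality check with inhibition over a set limit, or well fluorescence over plate mean plus 4 SD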;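 also: Nile Red retained in pooled yeast measured as flow cytometry median fluorescence; 0% = buffer negative control and 100% = Enniatin B positive control; higher means more Nile Red kept so more efflux inhibition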
# An asterisk follows results filed as active; ? = inconclusive; nt = not tested or not shown.
SMILES,VLA-4 inh,AHR act,ALR H2O2 inh,Bfl-1 A1 inh,Mot1-301 SUMO,Efflux pump inh
CCN(CCNC(=O)C1CCN(S(=O)(=O)c2cccc3nsnc23)CC1)c1ccccc1,10.6,-0.9,98.6*,-1.0,267.3,0.2
O=C(CSc1nc(O)c(-c2ccccc2)c(=O)[nH]1)N1CCOCC1,-7.2,-0.9,24.8,0.2,-22.0,-0.1
Cc1oncc1C(=O)Nc1ccc(C(F)(F)F)cc1,36.4,67.4*,-21.7,-10.8,57.2,0.0
Cn1c(=O)n(Cc2ccco2)c(=N)c2c3c(sc21)CCC3,-4.1,14.2,76.5*,0.5,-19.9,0.0
COc1ccc(Cc2nnc(NS(=O)(=O)c3ccccc3)s2)cc1,13.6,1.3,27.7,-0.3,780.5,-0.1
Cc1cc(C(=O)N/N=C\c2cc(C(C)(C)C)ccc2O)n[nH]1,-13.1,52.6*,17.9,-0.2,-14.5,0.0
O=C(Nc1ccc(Cl)cn1)c1ccc2ccccc2n1,3.9,37.2,-4.2,-0.4,9.3,0.1
CCc1nnc(SCc2ccc(C(=O)OC)o2)n1N,-2.6,1.9,97.4*,2.3,8.1,0.0
CC12CCC(C(=O)N3CCCc4ccccc43)(OC1=O)C2(C)C (centres undefined),33.9,8.0,-2.8,-0.8,-15.8,1.1
O=C1CCC(C(=O)N(Cc2cccs2)C2(C(=O)NC3CCCCC3)CCCCC2)N1 (centres undefined),-5.7,-1.1,74.7,1.9,-1.3,-0.1
Cc1cc(Nc2ccccc2)n(-c2ccccc2)n1,-1.7,3.2,97.7*,1.4,79.0,-0.2
O=C(O)c1cc(O)c2c(c1)[C@H]([C@H]1c3cc(C(=O)O)cc(O)c3C(=O)c3c(O[C@@H]4O[C@H](CO)[C@@H](O)[C@H](O)[C@H]4O)cccc31)c1cccc(OC3O[C@H](CO)[C@@H](O)[C@H](O)[C@H]3O)c1C2=O (some centres undefined),2.0,8.8,0.9,0.0,-41.4,0.0
Cc1cc(C)c(C)c(S(=O)(=O)N2CCN(C(=O)C3CSC4(C)CCC(=O)N34)CC2)c1C (centres undefined),3.8,4.5,-6.5,0.1,3.1,0.0
CCNC(=S)N(CCCN(CC)CC)Cc1cc2cc3c(cc2[nH]c1=O)OCO3,-8.3,3.9,-2.6,0.2,1.8,0.0
COc1cc(OC)c2cc(C(=O)N/N=C/c3cccc(OC)c3O)[nH]c2c1,-6.1,49.4*,5.0,-0.3,-2.5,0.0
CCc1c(O)nc(SCC(=O)Nc2ccc3c(c2)CCC3)[nH]c1=O,-0.2,10.4,100.2*,-0.4,4.0,0.0
N#C[C@H]1C2OC2c2ccccc2N1C(=O)c1ccccc1 (some centres undefined),-7.1,6.5,-1.5,0.0,-1.0,-0.3
CCN(CC)CCN1C(=O)C(=O)/C(=C(/O)c2cccc(OC)c2)C1c1ccccn1 (centres undefined),1.0,0.8,-11.3,0.6,126.4,-0.2
Cc1n[nH]c(=O)n1-c1cccc(C(F)(F)F)c1,14.9,2.1,-8.2,-0.2,8.8,0.2
CCN(CC(=O)NC1CCS(=O)(=O)C1)S(=O)(=O)c1ccc(C)c(C)c1 (centres undefined),22.0,1.1,-28.0,1.1,-6.0,-0.1
COCc1ccc(C(=O)N2CCCC(Nc3ccc(F)c(F)c3)C2)s1 (centres undefined),23.5,1.6,63.4,?,6.2,0.3
O=C(NNc1ccc([N+](=O)[O-])cc1)Nc1ccccc1,9.1,1.8,nt,-1.8,43.3,0.0
CCOC(=O)N1CCN(S(=O)(=O)c2ccc(C(=O)NNc3nc4c(C)cccc4s3)cc2)CC1,-3.0,19.9,57.7,nt,1.3,0.0
CCCCN1CC(O)=C(c2nc3ccccc3[nH]2)C1=N,-10.2,-3.2,4.2,-0.7,75.4,-0.1
Cc1nn2c(-c3cccc(NC(=O)CSc4nc5ccccc5o4)c3)nnc2c2ccccc12,-7.0,26.1,98.7*,0.0,0.0,0.0
SMILES,VLA-4 inh,AHR act,ALR H2O2 inh,Bfl-1 A1 inh,Mot1-301 SUMO,Efflux pump inh
COc1ccccc1/C=N\NC(=O)c1ccc(COc2ccc(C)c(C)c2)o1,9.3,48.9*,nt,0.2,5.6,0.2
Cn1c(-c2ccccc2)n[nH]c1=S,31.8,1.8,92.6*,1.7,-6.4,0.0
CCCc1cc(=O)[nH]c(SCc2nc3ccc([N+](=O)[O-])cc3[nH]2)n1,-11.7,3.0,98.7*,-1.7,-0.4,0.0
CC(c1ccco1)N(C(=O)c1ccccc1NS(=O)(=O)c1cc([N+](=O)[O-])ccc1Cl)c1ccccn1 (centres undefined),-5.7,1.1,-4.5,0.5,402.2*,0.0
C/C(=N\Nc1ccc([N+](=O)[O-])cc1[N+](=O)[O-])C(C)(C)C(C(=O)O)C(=O)O,-6.3,11.9,83.1*,-0.1,-7.7,0.0
O=C(Nc1ccccc1Oc1ccccc1)c1cc([N+](=O)[O-])ccc1Cl,0.0,108.3*,nt,-0.2,247.9,-0.7
CC(=O)Nc1cccc(-c2cn3ccccc3n2)c1,-4.8,60.8*,0.0,1.5,14.0,0.0
CCOC(=O)C1(Cc2cccc(Cl)c2)CCCN(C(=O)CCSC)C1 (centres undefined),2.0,0.7,2.9,0.5,-14.0,0.2
C=C(C)CN(CC)C(=O)CC1C(=O)NCCN1C (centres undefined),1.7,-0.9,-4.2,-0.2,-13.8,-0.1
CC(C)OP(=O)(c1ccc(N(C)C)cc1)C(O)c1ccc(N(C)C)cc1 (centres undefined),13.3,0.5,98.4*,-0.1,-15.2,0.4
CC(=O)C(Sc1ccc2nnc(-c3cccnc3)n2n1)C(C)=O,-25.1,4.6,-7.0,0.4,-3.7,0.0
CN(C)c1ccc(-c2n[nH]c(=S)n2-c2ccccc2)cc1,2.2,3.8,94.9*,-0.8,13.1,0.1
CC(C)COP(=O)(c1ccc(N(C)C)cc1)C(O)c1ccccc1 (centres undefined),-2.6,-0.1,10.9,0.2,-19.5,-0.1
N#Cc1ccc(C(=O)CN2CCN(c3ccccc3)CC2)cc1,6.1,4.0,nt,0.1,1.6,-0.1
Cc1sc2nc(CSCC(=O)Nc3ccccc3C#N)[nH]c(=O)c2c1C,0.0,70.1*,98.2*,-0.1,2.4,-0.4
CC(C)(C)N=Cc1cc(-c2ccccc2)sc1O,3.3,10.1,nt,-1.9,-21.7,0.2
CCCOc1ccc(N2CC(C(=O)NC(C)C)CC2=O)cc1 (centres undefined),-1.4,11.6,-8.7,1.4,-12.6,-0.1
CC(/C=C/c1ccc2c(c1)OCO2)=N/NC(=O)c1ccc(C)nc1,8.4,40.7,4.0,-0.7,10.5,-0.3
C=CCN1C(=O)/C(=C\c2cccc(OC(=O)c3ccco3)c2)SC1=S,-7.6,0.6,-4.5,-0.3,3.8,-0.1
CSc1nc2ccc(NC(=O)c3ccco3)cc2s1,-5.9,22.9,-4.7,-2.7,101.1,0.1
O=C(N/N=C/c1ccc2c(c1)OCO2)c1cc(-c2ccccc2)nc2ccccc12,1.7,51.2*,-2.4,-0.2,-6.6,0.1
O=C(/C=C/c1cccs1)N1CCC2(CC1)Oc1ccc(F)cc1C(=O)C21CC(c2ccc(Cl)cc2)=NO1 (centres undefined),-13.8,28.1,-12.1,-0.5,-11.5,0.1
CNC(=S)N/N=C(\C)c1ccc2c(c1)OCO2,9.2,72.1*,9.9,-0.6,2.3,-0.1
